Data: the supplement of paper PMC11732987, “Enantioselective OTUD7B fragment discovery through chemoproteomics screening and high-throughput optimisation” (Communications Chemistry, 2025)

Tests used:
Test in all cases: log2 ratio of Biotin-Ahx-Ub-VS probe labelling (fragment/DMSO); higher = less target engagement (more negative = stronger competition), active = hit call of the paper (q ≤ 0.05, log2 ratio ≤ -1)
Details in all cases: compound concentration: 200 uM; treatment time: 3 h
USP34 = USP34 (UniProt Q70CQ2)
Outline: (§1)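 The table lists average log2 ratios of fragment over vehicle, from an unpaired t-test on global-median-normalised Spectronaut label-free quantities. Proteins with ≥2 unique peptides were used. Samples were HEK293T lysate (495 µg) treated in triplicate with fragment at 200 µM or vehicle for 3 h, then with Biotin-Ahx-Ub-VS (0.5 µM final) for 1 h, with labelled DUBs NeutrAvidin-enriched and run by diaPASEF LC-MS/MS.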

USP36 = target: T1, USP36 (UniProt Q9P275)
T1 sequence (whole entry): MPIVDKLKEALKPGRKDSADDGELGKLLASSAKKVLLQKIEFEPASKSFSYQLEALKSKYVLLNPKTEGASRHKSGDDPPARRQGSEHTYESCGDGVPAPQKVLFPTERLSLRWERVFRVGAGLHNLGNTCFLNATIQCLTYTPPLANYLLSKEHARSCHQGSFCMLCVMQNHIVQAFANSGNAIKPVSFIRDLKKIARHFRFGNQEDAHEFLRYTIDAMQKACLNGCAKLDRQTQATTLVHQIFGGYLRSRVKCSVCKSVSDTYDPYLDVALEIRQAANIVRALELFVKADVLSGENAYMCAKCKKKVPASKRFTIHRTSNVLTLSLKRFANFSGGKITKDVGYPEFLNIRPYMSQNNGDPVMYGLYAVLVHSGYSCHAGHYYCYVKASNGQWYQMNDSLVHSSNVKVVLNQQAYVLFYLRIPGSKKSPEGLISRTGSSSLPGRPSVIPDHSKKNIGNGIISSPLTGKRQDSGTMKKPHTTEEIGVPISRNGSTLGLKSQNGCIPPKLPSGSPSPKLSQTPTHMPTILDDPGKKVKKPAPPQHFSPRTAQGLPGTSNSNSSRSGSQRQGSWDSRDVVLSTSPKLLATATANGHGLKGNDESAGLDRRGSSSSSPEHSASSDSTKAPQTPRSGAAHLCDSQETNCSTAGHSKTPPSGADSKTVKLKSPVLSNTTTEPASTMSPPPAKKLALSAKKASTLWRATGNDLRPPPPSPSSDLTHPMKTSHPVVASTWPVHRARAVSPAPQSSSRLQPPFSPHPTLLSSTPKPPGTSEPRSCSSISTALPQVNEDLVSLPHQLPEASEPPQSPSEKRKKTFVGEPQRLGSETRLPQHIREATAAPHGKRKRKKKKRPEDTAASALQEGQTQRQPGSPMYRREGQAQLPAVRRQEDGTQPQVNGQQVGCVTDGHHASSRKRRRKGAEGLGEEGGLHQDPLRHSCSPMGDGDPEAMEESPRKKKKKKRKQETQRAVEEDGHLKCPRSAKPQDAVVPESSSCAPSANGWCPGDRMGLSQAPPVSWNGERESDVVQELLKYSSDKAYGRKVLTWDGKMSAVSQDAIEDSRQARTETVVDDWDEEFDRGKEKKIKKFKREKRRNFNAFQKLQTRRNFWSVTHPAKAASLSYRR
Outline: as §1

USP38 = target: T2, USP38 (UniProt Q8NB14)
T2 sequence (whole entry): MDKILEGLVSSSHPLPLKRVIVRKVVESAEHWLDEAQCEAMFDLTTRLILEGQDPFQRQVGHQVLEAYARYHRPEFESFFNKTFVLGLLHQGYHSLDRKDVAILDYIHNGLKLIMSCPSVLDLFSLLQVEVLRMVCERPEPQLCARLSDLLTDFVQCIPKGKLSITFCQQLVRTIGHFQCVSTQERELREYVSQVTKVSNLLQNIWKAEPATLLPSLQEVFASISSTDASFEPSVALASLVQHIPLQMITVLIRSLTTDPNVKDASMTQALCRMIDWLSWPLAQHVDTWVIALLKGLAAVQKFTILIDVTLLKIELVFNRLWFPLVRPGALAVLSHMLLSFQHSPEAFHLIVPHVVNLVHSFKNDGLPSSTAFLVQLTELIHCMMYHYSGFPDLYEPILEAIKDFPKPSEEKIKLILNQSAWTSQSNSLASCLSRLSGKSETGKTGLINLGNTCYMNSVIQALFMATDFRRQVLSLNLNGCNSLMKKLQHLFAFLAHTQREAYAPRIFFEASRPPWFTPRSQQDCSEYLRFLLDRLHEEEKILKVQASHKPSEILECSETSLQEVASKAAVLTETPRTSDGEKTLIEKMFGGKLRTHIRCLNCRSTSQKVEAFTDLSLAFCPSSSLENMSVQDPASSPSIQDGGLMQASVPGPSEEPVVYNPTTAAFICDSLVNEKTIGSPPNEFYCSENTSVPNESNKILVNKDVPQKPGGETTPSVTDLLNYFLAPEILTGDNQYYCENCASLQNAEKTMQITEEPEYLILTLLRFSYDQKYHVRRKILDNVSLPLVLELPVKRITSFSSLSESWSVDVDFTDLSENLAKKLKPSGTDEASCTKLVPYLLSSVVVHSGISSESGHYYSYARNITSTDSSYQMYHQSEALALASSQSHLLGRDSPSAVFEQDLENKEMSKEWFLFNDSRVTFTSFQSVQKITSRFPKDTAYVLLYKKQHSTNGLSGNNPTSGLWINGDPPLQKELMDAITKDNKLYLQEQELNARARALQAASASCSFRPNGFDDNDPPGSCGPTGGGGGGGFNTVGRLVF
Outline: as §1

USP39 = target: T3, USP39 (UniProt Q53GS9)
T3 sequence (whole entry): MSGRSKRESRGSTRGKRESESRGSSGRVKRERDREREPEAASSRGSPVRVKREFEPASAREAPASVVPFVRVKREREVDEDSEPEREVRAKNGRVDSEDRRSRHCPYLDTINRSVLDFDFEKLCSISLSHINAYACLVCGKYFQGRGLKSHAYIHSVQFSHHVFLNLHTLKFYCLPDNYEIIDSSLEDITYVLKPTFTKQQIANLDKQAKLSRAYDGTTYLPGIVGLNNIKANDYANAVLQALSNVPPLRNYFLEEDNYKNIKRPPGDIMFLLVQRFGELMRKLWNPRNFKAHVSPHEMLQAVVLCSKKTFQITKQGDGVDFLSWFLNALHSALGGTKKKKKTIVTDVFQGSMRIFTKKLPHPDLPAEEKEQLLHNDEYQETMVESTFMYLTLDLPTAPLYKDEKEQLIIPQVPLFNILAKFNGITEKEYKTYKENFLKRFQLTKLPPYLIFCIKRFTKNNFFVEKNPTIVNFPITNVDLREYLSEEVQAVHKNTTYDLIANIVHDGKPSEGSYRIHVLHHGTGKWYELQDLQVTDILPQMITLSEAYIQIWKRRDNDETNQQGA
Outline: as §1

USP4 = target: T4, USP4 (UniProt Q13107)
T4 sequence (whole entry): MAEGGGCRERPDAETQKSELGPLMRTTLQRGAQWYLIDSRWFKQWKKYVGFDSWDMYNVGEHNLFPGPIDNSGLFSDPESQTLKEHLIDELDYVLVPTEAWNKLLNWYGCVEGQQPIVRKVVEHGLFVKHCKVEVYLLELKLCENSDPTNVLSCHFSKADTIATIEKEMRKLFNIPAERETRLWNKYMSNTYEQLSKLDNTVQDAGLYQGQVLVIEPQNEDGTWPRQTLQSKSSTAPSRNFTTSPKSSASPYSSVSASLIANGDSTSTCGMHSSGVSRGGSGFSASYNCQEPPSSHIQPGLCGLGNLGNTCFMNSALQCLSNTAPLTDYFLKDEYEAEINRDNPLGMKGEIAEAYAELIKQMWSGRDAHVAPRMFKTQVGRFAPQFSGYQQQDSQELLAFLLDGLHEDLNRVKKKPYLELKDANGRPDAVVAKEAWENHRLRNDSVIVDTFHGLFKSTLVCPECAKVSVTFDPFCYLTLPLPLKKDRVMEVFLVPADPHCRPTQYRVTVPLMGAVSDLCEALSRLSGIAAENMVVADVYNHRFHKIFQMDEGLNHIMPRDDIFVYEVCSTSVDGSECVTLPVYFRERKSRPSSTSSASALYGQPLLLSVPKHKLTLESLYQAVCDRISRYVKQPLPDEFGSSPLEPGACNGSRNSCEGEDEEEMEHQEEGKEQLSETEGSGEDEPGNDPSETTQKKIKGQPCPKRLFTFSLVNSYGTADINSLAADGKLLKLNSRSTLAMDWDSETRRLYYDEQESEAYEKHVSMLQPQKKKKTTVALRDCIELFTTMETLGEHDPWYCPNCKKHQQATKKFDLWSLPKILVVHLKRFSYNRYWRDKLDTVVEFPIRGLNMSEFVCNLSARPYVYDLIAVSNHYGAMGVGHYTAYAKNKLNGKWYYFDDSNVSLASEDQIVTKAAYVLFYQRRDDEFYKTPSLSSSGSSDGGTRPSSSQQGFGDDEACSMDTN
Outline: as §1

Measured: log2 ratio of Biotin-Ahx-Ub-VS probe labelling

USP34, sequence (Q70CQ2 whole entry, the tested form may be a part): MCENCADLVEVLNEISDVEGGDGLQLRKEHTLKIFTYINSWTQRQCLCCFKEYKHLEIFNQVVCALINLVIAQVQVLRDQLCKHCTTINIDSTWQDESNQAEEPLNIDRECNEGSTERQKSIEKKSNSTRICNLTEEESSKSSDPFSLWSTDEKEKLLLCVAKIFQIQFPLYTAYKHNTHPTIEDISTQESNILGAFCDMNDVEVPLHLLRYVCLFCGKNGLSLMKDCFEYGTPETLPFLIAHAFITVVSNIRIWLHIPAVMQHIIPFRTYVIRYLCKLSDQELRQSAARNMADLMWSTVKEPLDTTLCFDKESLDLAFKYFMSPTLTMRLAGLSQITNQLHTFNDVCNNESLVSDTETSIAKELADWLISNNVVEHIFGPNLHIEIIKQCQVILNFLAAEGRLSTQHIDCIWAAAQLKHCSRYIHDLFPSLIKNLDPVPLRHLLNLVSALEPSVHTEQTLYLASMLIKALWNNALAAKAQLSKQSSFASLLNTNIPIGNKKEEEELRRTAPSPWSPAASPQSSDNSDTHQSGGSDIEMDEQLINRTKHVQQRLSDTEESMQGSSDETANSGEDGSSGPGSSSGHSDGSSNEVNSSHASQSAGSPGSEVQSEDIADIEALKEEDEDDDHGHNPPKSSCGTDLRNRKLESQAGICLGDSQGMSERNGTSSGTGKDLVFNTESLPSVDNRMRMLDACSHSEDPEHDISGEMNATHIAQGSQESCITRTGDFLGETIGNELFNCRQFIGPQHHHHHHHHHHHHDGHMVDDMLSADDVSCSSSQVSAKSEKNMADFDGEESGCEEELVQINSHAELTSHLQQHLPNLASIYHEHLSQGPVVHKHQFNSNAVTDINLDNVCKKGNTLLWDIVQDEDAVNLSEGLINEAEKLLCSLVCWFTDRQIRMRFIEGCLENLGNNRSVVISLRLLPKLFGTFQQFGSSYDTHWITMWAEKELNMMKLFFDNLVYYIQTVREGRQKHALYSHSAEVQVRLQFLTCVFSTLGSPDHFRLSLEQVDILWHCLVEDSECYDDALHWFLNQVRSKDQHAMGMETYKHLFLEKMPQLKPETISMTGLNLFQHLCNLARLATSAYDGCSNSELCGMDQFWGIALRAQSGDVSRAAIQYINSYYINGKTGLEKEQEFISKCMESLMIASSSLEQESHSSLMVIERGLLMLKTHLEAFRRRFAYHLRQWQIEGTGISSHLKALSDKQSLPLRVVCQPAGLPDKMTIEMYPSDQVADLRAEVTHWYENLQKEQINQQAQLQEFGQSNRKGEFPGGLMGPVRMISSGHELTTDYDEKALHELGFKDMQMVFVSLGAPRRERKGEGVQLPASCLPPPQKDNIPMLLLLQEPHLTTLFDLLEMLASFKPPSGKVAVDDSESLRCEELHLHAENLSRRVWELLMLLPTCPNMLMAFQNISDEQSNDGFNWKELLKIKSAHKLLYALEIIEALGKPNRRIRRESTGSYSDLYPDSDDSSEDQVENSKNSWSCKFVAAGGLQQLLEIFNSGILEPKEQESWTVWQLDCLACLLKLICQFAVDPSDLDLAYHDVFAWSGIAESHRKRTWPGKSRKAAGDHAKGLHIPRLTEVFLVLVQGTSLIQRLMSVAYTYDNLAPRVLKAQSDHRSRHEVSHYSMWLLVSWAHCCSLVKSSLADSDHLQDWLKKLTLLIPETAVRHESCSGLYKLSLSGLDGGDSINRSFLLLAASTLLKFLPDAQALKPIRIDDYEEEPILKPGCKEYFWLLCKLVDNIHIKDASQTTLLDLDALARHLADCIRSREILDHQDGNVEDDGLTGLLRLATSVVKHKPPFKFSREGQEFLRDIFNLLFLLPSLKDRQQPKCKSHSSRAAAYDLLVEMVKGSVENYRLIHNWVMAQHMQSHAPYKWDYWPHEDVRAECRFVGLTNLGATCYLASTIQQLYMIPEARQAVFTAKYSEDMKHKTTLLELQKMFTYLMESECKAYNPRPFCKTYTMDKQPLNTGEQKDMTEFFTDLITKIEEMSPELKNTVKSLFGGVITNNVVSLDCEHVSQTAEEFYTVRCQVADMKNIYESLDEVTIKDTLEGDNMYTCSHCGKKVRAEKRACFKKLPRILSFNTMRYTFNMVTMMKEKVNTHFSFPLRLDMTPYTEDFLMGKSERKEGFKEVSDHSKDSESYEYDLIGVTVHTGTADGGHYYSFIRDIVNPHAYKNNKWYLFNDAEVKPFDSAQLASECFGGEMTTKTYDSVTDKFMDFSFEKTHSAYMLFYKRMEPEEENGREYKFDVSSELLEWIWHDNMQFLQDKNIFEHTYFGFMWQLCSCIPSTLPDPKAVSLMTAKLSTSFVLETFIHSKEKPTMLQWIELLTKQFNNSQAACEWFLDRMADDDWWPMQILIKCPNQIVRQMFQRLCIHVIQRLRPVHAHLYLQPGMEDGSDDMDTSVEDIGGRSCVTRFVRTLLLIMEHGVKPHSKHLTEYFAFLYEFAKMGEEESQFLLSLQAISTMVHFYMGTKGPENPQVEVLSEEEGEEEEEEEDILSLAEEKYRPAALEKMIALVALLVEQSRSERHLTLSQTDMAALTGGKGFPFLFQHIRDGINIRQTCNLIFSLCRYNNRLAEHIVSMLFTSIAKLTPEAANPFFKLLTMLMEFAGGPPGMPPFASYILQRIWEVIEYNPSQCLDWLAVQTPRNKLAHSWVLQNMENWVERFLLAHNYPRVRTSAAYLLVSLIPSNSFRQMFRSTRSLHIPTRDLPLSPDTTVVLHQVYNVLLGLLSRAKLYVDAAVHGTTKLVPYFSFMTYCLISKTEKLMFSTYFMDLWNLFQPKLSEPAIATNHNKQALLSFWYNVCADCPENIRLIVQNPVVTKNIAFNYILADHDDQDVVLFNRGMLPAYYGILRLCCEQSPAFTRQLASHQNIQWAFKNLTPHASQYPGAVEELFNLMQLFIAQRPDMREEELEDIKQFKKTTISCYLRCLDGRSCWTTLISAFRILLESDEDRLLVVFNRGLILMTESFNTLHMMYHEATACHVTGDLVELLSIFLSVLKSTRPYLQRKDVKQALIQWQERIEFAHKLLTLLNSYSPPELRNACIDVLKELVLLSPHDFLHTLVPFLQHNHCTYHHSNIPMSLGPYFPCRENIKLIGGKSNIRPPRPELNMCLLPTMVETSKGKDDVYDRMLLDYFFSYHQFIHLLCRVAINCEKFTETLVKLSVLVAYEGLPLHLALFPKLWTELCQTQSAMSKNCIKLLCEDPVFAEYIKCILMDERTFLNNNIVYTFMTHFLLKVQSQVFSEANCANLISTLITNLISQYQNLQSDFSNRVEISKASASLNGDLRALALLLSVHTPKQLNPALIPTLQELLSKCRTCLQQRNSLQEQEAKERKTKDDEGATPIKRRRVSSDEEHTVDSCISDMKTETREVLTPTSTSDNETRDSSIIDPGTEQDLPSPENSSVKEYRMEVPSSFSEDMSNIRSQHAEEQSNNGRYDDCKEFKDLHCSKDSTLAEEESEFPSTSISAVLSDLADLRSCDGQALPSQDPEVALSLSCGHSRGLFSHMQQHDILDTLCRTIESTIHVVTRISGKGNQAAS

CCN1C(=O)C2CN(C(=O)CCl)CCN2C1=O (stereo not given)
inactive: USP34 0.053 | USP36 -0.271 | USP38 -0.0595 | USP39 -0.0577 | USP4 0.0781
